# How the values were obtained:
# Assay in all cases: SPOT peptide array binding signal intensity (averaged, normalized) (arbitrary units (background-subtracted, floor 0; scale differs between SH3 domains)); higher = stronger binding of the SH3 domain to the peptide
# AgAbp1 = biological target: AgAbp1
# Experimental: (§1)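 GST-tagged SH3 domains from S. cerevisiae (Sc), A. gossypii (Ag), C. albicans (Ca) and S. pombe (Sp) were incubated at 10 ug/ml overnight at 4 C on cellulose SPOT membranes carrying 292 synthetic 15-mer peptides mined from the S. cerevisiae proteome (cysteines replaced by serines). Binding was detected with anti-GST antibody, HRP secondary and chemiluminescence, quantified with Genespotter, and reported as normalized spot intensities averaged over biological replicates.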
# AgBbc1 = biological target: AgBbc1
# Experimental: as §1
# AgBem1-D1 = biological target: AgBem1-D1
# Experimental: as §1
# AgBzz1-D1 = biological target: AgBzz1-D1
# Experimental: as §1
# AgBzz1-D2 = biological target: AgBzz1-D2
# Experimental: as §1
# AgCyk3 = biological target: AgCyk3
# Experimental: as §1
# AgFus1 = biological target: AgFus1
# Experimental: as §1
# AgHof1 = biological target: AgHof1
# Experimental: as §1
# AgHse1 = biological target: AgHse1
# Experimental: as §1
# AgLsb1 = biological target: AgLsb1
# Experimental: as §1
# AgLsb4 = biological target: AgLsb4
# Experimental: as §1
# AgMyo5 = biological target: AgMyo5
# Experimental: as §1
# AgNbp2 = biological target: AgNbp2
# Experimental: as §1
# AgRvs167 = biological target: AgRvs167
# Experimental: as §1
# AgSho1 = biological target: AgSho1
# Experimental: as §1
# AgSla1-D1-D2 = biological target: AgSla1-D1-D2
# Experimental: as §1
# AgSla1-D3 = biological target: AgSla1-D3
# Experimental: as §1
# CaAbp1-D1 = biological target: CaAbp1-D1
# Experimental: as §1
# CaAbp1-D2 = biological target: CaAbp1-D2
# Experimental: as §1
# CaBbc1 = biological target: CaBbc1
# Experimental: as §1
# CaBem1-D1 = biological target: CaBem1-D1
# Experimental: as §1
# CaBzz1-D1 = biological target: CaBzz1-D1
# Experimental: as §1
# CaBzz1-D2 = biological target: CaBzz1-D2
# Experimental: as §1
# CaCyk3 = biological target: CaCyk3
# Experimental: as §1
# CaFus1 = biological target: CaFus1
# Experimental: as §1
# CaHof1 = biological target: CaHof1
# Experimental: as §1
# CaHse1 = biological target: CaHse1
# Experimental: as §1
# CaLsb1 = biological target: CaLsb1
# Experimental: as §1
# CaLsb4 = biological target: CaLsb4
# Experimental: as §1
# CaMyo5 = biological target: CaMyo5
# Experimental: as §1
# CaNbp2 = biological target: CaNbp2
# Experimental: as §1
# CaRvs167 = biological target: CaRvs167
# Experimental: as §1
# CaRvs167-3 = biological target: CaRvs167-3
# Experimental: as §1
# CaSho1 = biological target: CaSho1
# Experimental: as §1
# CaSla1-D1-D2 = biological target: CaSla1-D1-D2
# Experimental: as §1
# CaSla1-D3 = biological target: CaSla1-D3
# Experimental: as §1
# ScAbp1 = biological target: ScAbp1
# Experimental: as §1
# ScBbc1 = biological target: ScBbc1
# Experimental: as §1
# ScBem1-D1 = biological target: ScBem1-D1
# Experimental: as §1
# ScBzz1-D1 = biological target: ScBzz1-D1
# Experimental: as §1
# ScBzz1-D2 = biological target: ScBzz1-D2
# Experimental: as §1
# ScCyk3 = biological target: ScCyk3
# Experimental: as §1
# ScFus1 = biological target: ScFus1
# Experimental: as §1
# ScHof1 = biological target: ScHof1
# Experimental: as §1
# ScHse1 = biological target: ScHse1
# Experimental: as §1
# ScLsb1 = biological target: ScLsb1
# Experimental: as §1
# ScLsb2 = biological target: ScLsb2
# Experimental: as §1
# ScLsb3 = biological target: ScLsb3
# Experimental: as §1
# ScLsb4 = biological target: ScLsb4
# Experimental: as §1
# ScMyo3 = biological target: ScMyo3
# Experimental: as §1
# ScMyo5 = biological target: ScMyo5
# Experimental: as §1
# ScNbp2 = biological target: ScNbp2
# Experimental: as §1
# ScPex13 = biological target: ScPex13
# Experimental: as §1
# ScRvs167 = biological target: ScRvs167
# Experimental: as §1
# ScSho1 = biological target: ScSho1
# Experimental: as §1
# ScSla1-D1-D2 = biological target: ScSla1-D1-D2
# Experimental: as §1
# ScSla1-D3 = biological target: ScSla1-D3
# Experimental: as §1
# SpAbp1-D1 = biological target: SpAbp1-D1
# Experimental: as §1
# SpBbc1 = biological target: SpBbc1
# Experimental: as §1
# SpBzz1-D1 = biological target: SpBzz1-D1
# Experimental: as §1
# SpBzz1-D2 = biological target: SpBzz1-D2
# Experimental: as §1
# SpCyk3 = biological target: SpCyk3
# Experimental: as §1
# SpHof1 = biological target: SpHof1
# Experimental: as §1
# SpHof1-2 = biological target: SpHof1-2
# Experimental: as §1
# SpHof1-3 = biological target: SpHof1-3
# Experimental: as §1
# SpHse1 = biological target: SpHse1
# Experimental: as §1
# SpLsb1 = biological target: SpLsb1
# Experimental: as §1
# SpLsb4 = biological target: SpLsb4
# Experimental: as §1
# SpMyo1 = biological target: SpMyo1
# Experimental: as §1
# SpNbp2 = biological target: SpNbp2
# Experimental: as §1
# SpPex13 = biological target: SpPex13
# Experimental: as §1
# SpRvs167 = biological target: SpRvs167
# Experimental: as §1
# SpSla1-D1-D2 = biological target: SpSla1-D1-D2
# Experimental: as §1
# SpSla1-D3 = biological target: SpSla1-D3
# Experimental: as §1
binder,measurement,setting,value
RRRRRPHRIERPLSN,SPOT peptide array binding signal intensity,AgAbp1,25
same,SPOT peptide array binding signal intensity,AgBbc1,170
same,SPOT peptide array binding signal intensity,AgBem1-D1,136
same,SPOT peptide array binding signal intensity,AgBzz1-D1,33
same,SPOT peptide array binding signal intensity,AgBzz1-D2,43
same,SPOT peptide array binding signal intensity,AgCyk3,33
same,SPOT peptide array binding signal intensity,AgFus1,322
same,SPOT peptide array binding signal intensity,AgHof1,28.5
same,SPOT peptide array binding signal intensity,AgHse1,833
same,SPOT peptide array binding signal intensity,AgLsb1,4.25
same,SPOT peptide array binding signal intensity,AgLsb4,160
same,SPOT peptide array binding signal intensity,AgMyo5,2.25
same,SPOT peptide array binding signal intensity,AgNbp2,72
same,SPOT peptide array binding signal intensity,AgRvs167,3.17
same,SPOT peptide array binding signal intensity,AgSho1,37.5
same,SPOT peptide array binding signal intensity,AgSla1-D1-D2,354
same,SPOT peptide array binding signal intensity,AgSla1-D3,1
same,SPOT peptide array binding signal intensity,CaAbp1-D1,454
same,SPOT peptide array binding signal intensity,CaAbp1-D2,512
same,SPOT peptide array binding signal intensity,CaBbc1,300
same,SPOT peptide array binding signal intensity,CaBem1-D1,53.5
same,SPOT peptide array binding signal intensity,CaBzz1-D1,96
same,SPOT peptide array binding signal intensity,CaBzz1-D2,34
same,SPOT peptide array binding signal intensity,CaCyk3,147
same,SPOT peptide array binding signal intensity,CaFus1,525
same,SPOT peptide array binding signal intensity,CaHof1,≤ 0
same,SPOT peptide array binding signal intensity,CaHse1,30.5
same,SPOT peptide array binding signal intensity,CaLsb1,1.5
same,SPOT peptide array binding signal intensity,CaLsb4,108
same,SPOT peptide array binding signal intensity,CaMyo5,2
YHSRRHPLALGFKYV,SPOT peptide array binding signal intensity,AgAbp1,25.5
same,SPOT peptide array binding signal intensity,AgBbc1,12
same,SPOT peptide array binding signal intensity,AgBem1-D1,86
same,SPOT peptide array binding signal intensity,AgBzz1-D1,≤ 0
same,SPOT peptide array binding signal intensity,AgBzz1-D2,≤ 0
same,SPOT peptide array binding signal intensity,AgCyk3,4
same,SPOT peptide array binding signal intensity,AgFus1,566
same,SPOT peptide array binding signal intensity,AgHof1,19
same,SPOT peptide array binding signal intensity,AgHse1,187
same,SPOT peptide array binding signal intensity,AgLsb1,2
same,SPOT peptide array binding signal intensity,AgLsb4,2
same,SPOT peptide array binding signal intensity,AgMyo5,3.25
same,SPOT peptide array binding signal intensity,AgNbp2,41.5
same,SPOT peptide array binding signal intensity,AgRvs167,7.67
same,SPOT peptide array binding signal intensity,AgSho1,26
same,SPOT peptide array binding signal intensity,AgSla1-D1-D2,26
same,SPOT peptide array binding signal intensity,AgSla1-D3,17
same,SPOT peptide array binding signal intensity,CaAbp1-D1,156
same,SPOT peptide array binding signal intensity,CaAbp1-D2,81.5
same,SPOT peptide array binding signal intensity,CaBbc1,6.75
same,SPOT peptide array binding signal intensity,CaBem1-D1,121
same,SPOT peptide array binding signal intensity,CaBzz1-D1,64
same,SPOT peptide array binding signal intensity,CaBzz1-D2,22
same,SPOT peptide array binding signal intensity,CaCyk3,4
same,SPOT peptide array binding signal intensity,CaFus1,630
same,SPOT peptide array binding signal intensity,CaHof1,4.5
same,SPOT peptide array binding signal intensity,CaHse1,38.5
same,SPOT peptide array binding signal intensity,CaLsb1,1.75
same,SPOT peptide array binding signal intensity,CaLsb4,≤ 0
same,SPOT peptide array binding signal intensity,CaMyo5,38.5
same,SPOT peptide array binding signal intensity,CaNbp2,204
same,SPOT peptide array binding signal intensity,CaRvs167,44
same,SPOT peptide array binding signal intensity,CaRvs167-3,103
same,SPOT peptide array binding signal intensity,CaSho1,153
same,SPOT peptide array binding signal intensity,CaSla1-D1-D2,124
same,SPOT peptide array binding signal intensity,CaSla1-D3,23.5
same,SPOT peptide array binding signal intensity,ScAbp1,54
same,SPOT peptide array binding signal intensity,ScBbc1,2.75
same,SPOT peptide array binding signal intensity,ScBem1-D1,58
same,SPOT peptide array binding signal intensity,ScBzz1-D1,1.5
same,SPOT peptide array binding signal intensity,ScBzz1-D2,40.5
same,SPOT peptide array binding signal intensity,ScCyk3,13.5
same,SPOT peptide array binding signal intensity,ScFus1,368
same,SPOT peptide array binding signal intensity,ScHof1,16.5
same,SPOT peptide array binding signal intensity,ScHse1,480
same,SPOT peptide array binding signal intensity,ScLsb1,1.5
same,SPOT peptide array binding signal intensity,ScLsb2,6.5
same,SPOT peptide array binding signal intensity,ScLsb3,≤ 0
same,SPOT peptide array binding signal intensity,ScLsb4,12
same,SPOT peptide array binding signal intensity,ScMyo3,18.8
same,SPOT peptide array binding signal intensity,ScMyo5,24.2
same,SPOT peptide array binding signal intensity,ScNbp2,102
same,SPOT peptide array binding signal intensity,ScPex13,10.5
same,SPOT peptide array binding signal intensity,ScRvs167,31.2
same,SPOT peptide array binding signal intensity,ScSho1,592
same,SPOT peptide array binding signal intensity,ScSla1-D1-D2,65
same,SPOT peptide array binding signal intensity,ScSla1-D3,4.75
same,SPOT peptide array binding signal intensity,SpAbp1-D1,130
same,SPOT peptide array binding signal intensity,SpBbc1,8.75
same,SPOT peptide array binding signal intensity,SpBzz1-D1,122
same,SPOT peptide array binding signal intensity,SpBzz1-D2,2
same,SPOT peptide array binding signal intensity,SpCyk3,3
same,SPOT peptide array binding signal intensity,SpHof1,42.8
same,SPOT peptide array binding signal intensity,SpHof1-2,10.8
same,SPOT peptide array binding signal intensity,SpHof1-3,386
same,SPOT peptide array binding signal intensity,SpHse1,274
same,SPOT peptide array binding signal intensity,SpLsb1,50.5
same,SPOT peptide array binding signal intensity,SpLsb4,≤ 0
same,SPOT peptide array binding signal intensity,SpMyo1,14.5
same,SPOT peptide array binding signal intensity,SpNbp2,53
same,SPOT peptide array binding signal intensity,SpPex13,52
same,SPOT peptide array binding signal intensity,SpRvs167,66.2
same,SPOT peptide array binding signal intensity,SpSla1-D1-D2,1
same,SPOT peptide array binding signal intensity,SpSla1-D3,23.5
